Values joined by “and” are separate entries in the source; they are usually repeats but may differ in a detail not shown here. Equal values may be shown once. Active and inactive are the calls of the source. Unless noted, the rule behind the calls is not given here.

From PubChem BioAssay come the findings set out here.

Assay [1] has as its system XIP peptide (Xip251-270) binding. As to the kind of experiment: XIP fragment 251-270 binding compounds – biochemical, small-molecule microarray, fluorescence 635/667 nm, 0.1 µg/mL protein, primary screen (AID 1182). The following applies: fluorescent protein binding, 635 nm, higher = more signal, called active from +8 up or from −8 down.
A further assay concerns XIP peptide (Xip251-270). As to the kind of experiment: compounds binding XIP fragment 251-270 – biochemical, small-molecule microarray, fluorescence 635/667 nm, 0.5 µg/mL protein, primary screen (AID 1183). Particulars: fluorescence 635 nm, higher = more signal.
Assay [2] in a line: blood-stage malaria parasite viability loss – strain 3D7, DAPI fluorescence, 100 nL, primary screen (AID 1184).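 Note: parasites grown inside human red blood cells in medium with human serum.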 Particulars: P. falciparum 3D7 growth, 3 d, higher = more signal.
The target of assay [3] is Homeobox protein Hox-A13 (Mus musculus) (UniProt Q62424). Put plainly: disruptors of Hoxa13 oligonucleotide interaction – biochemical, fluorescence polarization, labeled oligonucleotide, primary screen (AID 1185). Particulars: Hoxa13:DNA binding, 15 min, higher = more signal, called active from +8 up or from −8 down. Background: Polarisation of emitted light reports the rotation of a fluorescent probe.
Chain of Homeobox protein Hox-A13 (Mus musculus) (Q62424 whole entry, looked up): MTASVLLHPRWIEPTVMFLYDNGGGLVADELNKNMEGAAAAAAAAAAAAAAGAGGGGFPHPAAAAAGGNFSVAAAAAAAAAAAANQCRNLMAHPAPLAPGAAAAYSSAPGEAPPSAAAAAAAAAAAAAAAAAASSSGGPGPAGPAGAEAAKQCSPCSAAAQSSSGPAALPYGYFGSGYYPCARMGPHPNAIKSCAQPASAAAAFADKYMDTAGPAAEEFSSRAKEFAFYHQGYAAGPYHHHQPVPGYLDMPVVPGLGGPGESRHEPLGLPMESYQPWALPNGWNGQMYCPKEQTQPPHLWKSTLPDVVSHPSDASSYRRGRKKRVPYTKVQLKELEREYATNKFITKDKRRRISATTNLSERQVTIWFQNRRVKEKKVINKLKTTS

The nature of assay [4]: blockers of DNA damage checkpoint Chk1 activation – imaging, HeLa, hydroxyurea, phospho-Chk1 antibody, percent positive cells, primary screen (AID 1186). Particulars: hydroxyurea-induced phospho-Chk1 immunofluorescence imaging, higher = more signal.
Assay [5] in a line: blockers of DNA damage checkpoint Chk1 activation – imaging, HeLa, hydroxyurea, phospho-Chk1 nuclear intensity, primary screen (AID 1187). The following applies: hydroxyurea-induced phospho-Chk1 immunofluorescence imaging, higher = more signal.

In the case of `COC(=O)[C@@]1(Cc2ccc(F)cc2)[C@H]2c3cc(C(=O)N4CCCC4)n(Cc4c(CO)[nH]cc(C)c4=O)c3C[C@H]2CN1C(=O)c1ccccc1`, the composite z-score in assay [1] was 1.1 (inactive) and 0.516 (inactive); with XIP peptide (Xip251-270), -0.307 and 0.761. The z-score in assay [2] is -1.4 and -1.6; in assay [3] it was -5.99 (inactive) and -5.23 (inactive); in assay [4] it was 0.113 (inactive) and 0.998 (inactive); in assay [5], 0.0243 (inactive) and 0.533 (inactive).
`CC[C@@H]1C(Sc2ccccc2)C(C(=O)O)[C@H](c2ccc(C)cc2)N1S(=O)(=O)c1ccc(C)cc1` (some centres not stated): the composite z-score in assay [1] was 1.07 (inactive) and -0.215 (inactive); in the assay on XIP peptide (Xip251-270), 0.278 and 0.605. The z-score is -0.606 and 0.251 in assay [2]; -5.66 (inactive) and -4.34 (inactive) in assay [3]; -0.114 (inactive) and -0.912 (inactive) in assay [4]; -0.369 (inactive) and -0.714 (inactive) in assay [5].
For `C=CCN(C(=O)C1N(c2ccc(CCO)cc2)C(=O)C2C(C(=O)O)C3C=CC21O3)c1ccc(OC)cc1` (configuration not stated), the composite z-score in assay [1] was 0.777 (inactive) and -0.925 (inactive); with XIP peptide (Xip251-270), 0.936 and -0.824. In addition, the z-score in assay [2] is -1.09 and -0.417; in assay [3], -1.87 (inactive) and -0.733 (inactive); in assay [4], -0.265 (inactive) and -0.271 (inactive); in assay [5], -0.268 (inactive) and -0.384 (inactive).
For the compound `C[N+](C)(C)CCCCNC(=O)[C@H]1C[C@H]2C(=O)N[C@@H](CCCC[N+](C)(C)C)C(=O)N2[C@H]1c1cccc(OCCO)c1`, the composite z-score in assay [1] is 1.64 (inactive) and 0.768 (inactive); in the assay with XIP peptide (Xip251-270), 0.921 and 0.684. The z-score in assay [2] is 0.211 and -0.244; in assay [3] it was -1.74 (inactive) and -2.51 (inactive); in assay [4], -0.885 (inactive) and -0.42 (inactive); in assay [5], -0.771 (inactive) and -0.16 (inactive).
As to `C=CCN(CCCC)C(=O)C1N(CCOCCO)C(=O)C2C(C(=O)O)C3C=CC21O3` (configuration not stated), the composite z-score in assay [1] is 0.175 (inactive) and 0.306 (inactive); in the assay on XIP peptide (Xip251-270), 1.07 and -0.932. Also, the z-score is 0.172 and 0.134 in assay [2]; -1.14 (inactive) and -0.529 (inactive) in assay [3]; -0.24 (inactive) and 0.924 (inactive) in assay [4]; -0.299 (inactive) and 0.869 (inactive) in assay [5].
For `C=CCN(C(=O)C1N(C(C)(C)CO)C(=O)C2C(C(=O)O)C3C=CC21O3)C(C)(C)C` (configuration not stated), the composite z-score was -0.651 (inactive) and 0.11 (inactive) in assay [1]; -0.901 and -0.924 with XIP peptide (Xip251-270). The z-score in assay [2] was 0.214 and -0.208; in assay [3] it was -1.11 (inactive) and 0.241 (inactive); in assay [4] it was -0.518 (inactive) and 1.17 (inactive); in assay [5] it was -0.112 (inactive) and 0.674 (inactive).
`C=C[C@H](OC)[C@@H](O)c1ccc(OCCO)cc1`: the composite z-score in assay [1] was 0.632 (inactive) and -0.235 (inactive); in the assay on XIP peptide (Xip251-270), -1.15 and -0.537. Also, the z-score was 0.0026 and 0.809 in assay [2]; -0.791 (inactive) and -0.187 (inactive) in assay [3]; 0.228 (inactive) and 0.524 (inactive) in assay [4]; 0.0287 (inactive) and 0.865 (inactive) in assay [5].
On to `C[C@@]1([C@@H](NC(=O)Cc2ccccc2)c2ccc(-c3ccccc3)cc2)C[C@H]1C1CCCCC1`, for which the composite z-score in assay [1] is 0.142 (inactive) and -0.175 (inactive) and -0.0036 (inactive); with XIP peptide (Xip251-270) it was 0.0261 and -0.867 and 0.444. Also, the z-score was -1.3 and -0.345 and -1.39 in assay [2]; 1.49 (inactive) and -0.249 (inactive) and -1.63 (inactive) in assay [3]; 0.641 (inactive) and 0.338 (inactive) and 0.416 (inactive) in assay [4]; 1.03 (inactive) and 0.448 (inactive) and -0.21 (inactive) in assay [5].
For `C=CCN(CCCCC)C(=O)C(c1cccs1)N(C(=O)/C=C\C(=O)O)c1ccc(CCO)cc1` (configuration not stated), the composite z-score is -0.141 (inactive) and 0.737 (inactive) in assay [1]; 0.861 and -0.198 in the assay with XIP peptide (Xip251-270). Further, the z-score in assay [2] is 0.653 and 0.454; in assay [3], -0.227 (inactive) and 0.0535 (inactive); in assay [4], 0.51 (inactive) and 0.163 (inactive); in assay [5], 0.571 (inactive) and -0.0484 (inactive).
For the compound `C=CCN(C(=O)C(c1cccs1)N(C(=O)/C=C\C(=O)O)c1ccc(CCO)cc1)C(C)(C)C` (configuration not stated), the composite z-score in assay [1] was 0.356 (inactive) and 1.08 (inactive); with XIP peptide (Xip251-270) it was -0.998 and 0.187. In addition, the z-score in assay [2] was -0.21 and -0.719; in assay [3] it was 0.0682 (inactive) and -0.369 (inactive); in assay [4], 0.632 (inactive) and 1.03 (inactive); in assay [5] it was 0.344 (inactive) and 0.743 (inactive).
Regarding `CCOC(=O)C[C@H]1[C@H](OC(=O)c2ccccc2-c2ccccc2)[C@@H](NC(=O)Cc2ccc(OC)cc2)c2cc(OCCCO)ccc2N1C(=O)c1ccc2ccccc2n1`, the composite z-score is -0.432 (inactive) and 0.387 (inactive) in assay [1]; -0.398 and 0.0791 in the assay with XIP peptide (Xip251-270). The z-score in assay [2] was -0.543 and -0.616; in assay [3] it was -1.67 (inactive) and -0.554 (inactive); in assay [4], -0.015 (inactive) and -0.308 (inactive); in assay [5], 0.0414 (inactive) and -0.162 (inactive).
`CC(CO)N1C(=O)[C@@H]2C3C(=O)OCCC=C[C@H]3OC23C=CCN(c2ccc4ccccc4c2)C(=O)[C@@H]13` (some centres not stated): the composite z-score was 0.62 (inactive) and -0.143 (inactive) in assay [1]; 0.713 and 0.135 in the assay on XIP peptide (Xip251-270). The z-score in assay [2] was -0.526 and 0.0547; in assay [3], -6.14 (inactive) and -5.9 (inactive); in assay [4], -0.437 (inactive) and 0.0615 (inactive); in assay [5], 0.0032 (inactive) and 0.0969 (inactive).
